ELG1 repair inh: blocks ELG1-dependent DNA repair in HEK293T cells; HEK293T ELG1-luciferase reporter, luminescence, 16 h; DNA damage induced by 5-fluorouridine; Potency, µM (titrated, usually from 46.1 µM), inactives show at the highest dose activity change, negative = inhibition, usual class: inhibitors; 330,000 tested, 2.3% active; AID 504467; note: nearly all actives have a fitted effect of over 55% in size
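Overnight (16 hr) co-exposure of 2,000 cells/well to 5-fluorouridine and compound at 37 °C preceded detection. Luciferase was quantified via ONE-Glo luminescence; loss of signal denotes inhibition.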
RORgamma inh: inhibitors of mouse ROR gamma transcriptional activity; 310,000 tested, 5.4% active; Drosophila S2 Gal4-RORgamma UAS-luciferase reporter, 20 h; Potency, µM (titrated, usually from 53.6 µM), inactives show top-dose activity change, negative = inhibition, actives largely listed as inhibitors; AID 2551; note: nearly all actives have a fitted effect of over 60% in size
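Drosophila S2 cells stably expressing Gal4-DBD/mouse RORγ fusion under metallothionein promoter plus UAS-luciferase; compound 1 h, then 700 uM CuSO4 induction for 20 h at ambient temperature; inhibition read as reduced luminescence.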
TDP1 cell noCPT: qHTS for Inhibitors of human tyrosyl-DNA phosphodiesterase 1 (TDP1): qHTS in cells in absence of CPT | AID 686978, 2013 | 420,000 tested, 15% active | Potency, µM (top dose mostly 46.2 µM), inactives show at the highest dose activity change, negative = growth inhibition, usual class: inhibitors | DT40 Tdp1-/- hTDP1 cells, no CPT, ATP luminescence, 48 h; note: nearly all actives have a fitted effect of over 55% in size
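No-CPT arm: Tdp1-/-;hTDP1 DT40 cells (400/well) plus compounds, incubated ≥48 hr at 37 °C. Readout CellTiter-Glo luminescence.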
ALOX12 inh: inhibitors of human 12S-lipoxygenase ALOX12 | Potency, µM (top dose mostly 108 µM), for inactives: at the top dose activity change, negative = inhibition, most hits filed as inhibitors | 580,000 tested, 1.1% active | P18054 | AID 1671190 | purified 12hLO, xylenol orange hydroperoxide absorbance
Target sequence (P18054 whole entry, looked up): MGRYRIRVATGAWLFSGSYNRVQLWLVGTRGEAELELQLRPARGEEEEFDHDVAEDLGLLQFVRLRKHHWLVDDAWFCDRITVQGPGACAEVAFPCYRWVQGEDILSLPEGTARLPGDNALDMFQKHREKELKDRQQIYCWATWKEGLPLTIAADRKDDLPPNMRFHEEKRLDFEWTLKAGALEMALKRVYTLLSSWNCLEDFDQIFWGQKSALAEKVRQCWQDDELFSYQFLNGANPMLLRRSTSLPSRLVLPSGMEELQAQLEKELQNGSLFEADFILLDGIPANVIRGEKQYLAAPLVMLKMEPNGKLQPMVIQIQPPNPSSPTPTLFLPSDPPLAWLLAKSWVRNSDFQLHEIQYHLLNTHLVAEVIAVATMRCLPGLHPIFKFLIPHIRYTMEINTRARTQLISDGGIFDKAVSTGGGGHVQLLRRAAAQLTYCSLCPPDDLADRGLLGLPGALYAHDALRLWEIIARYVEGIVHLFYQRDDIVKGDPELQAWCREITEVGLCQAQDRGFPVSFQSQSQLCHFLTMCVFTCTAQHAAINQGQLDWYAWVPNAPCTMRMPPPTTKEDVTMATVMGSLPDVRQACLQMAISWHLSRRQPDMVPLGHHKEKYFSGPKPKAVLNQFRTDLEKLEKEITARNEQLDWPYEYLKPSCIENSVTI
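Hydroperoxide product was detected by ferrous iron/xylenol orange as the 573 to 405 nm absorbance ratio. Arachidonic acid at 40 uM (final) was turned over for 30 min at room temperature by 150 nM human 12hLO, pH 7.0 Hepes buffer, after 15 min compound preincubation.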
TDP1 cell CPT: growth inhibition of DT40 Tdp1-/-;hTDP1 cells with camptothecin (screen for TDP1 inhibitors); chicken DT40 Tdp1-/-;hTDP1 cells + 20 nM CPT, ATP luminescence, 48 h; Potency, µM (titrated, usually from 46.2 µM), for inactives: at the highest dose activity change, negative = growth inhibition, most hits filed as inhibitors; 420,000 tested, 12% active; AID 686979; note: nearly all actives have a fitted effect of over 55% in size
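Chicken DT40 Tdp1-/- cells complemented with human TDP1, 400 cells/well, exposed to compounds plus 20 nM camptothecin for at least 48 h at 37 C; viability read as ATP content by CellTiter-Glo luminescence.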
Gal4-VP16 FLuc: counter-screen for ROR gamma inhibitors: Gal4-VP16 reporter. Drosophila S2 Gal4-VP16 UAS-luciferase, luminescence, 20 h. Potency, µM (highest dose often 53.6 µM), inactives show top-dose activity, negative = inhibition, hits mostly inhibitors. 310,000 tested, 3.5% active. AID 2546;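 note: Gal4-VP16 expression switched on by copper sulfate through the metallothionein promoter; nearly all actives have a fitted effect of over 50% in size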
The depositor's hits bear a star; ? = inconclusive; . = not tested or not shown; [ ] = another dose, or the depositor's remark. Most compounds without a hit are left out; they make up all but 15% or so of the library. Calls come from the whole dose curve; as a rule, active = well fitted curve in the direction sought with a large enough effect; inconclusive = small, poorly fitted or top-dose-only effect, or another doubt; inactive = no such curve, though single readings can be large; an effect the other way counts as inactive or inconclusive. % is set by controls: 0 for no effect and ±100 for the full control effect; potency is the fitted concentration of half-maximal effect.

SMILES | ELG1 repair inh | RORgamma inh | TDP1 cell noCPT | ALOX12 inh | TDP1 cell CPT | Gal4-VP16 FLuc
COc1ccc(CCNc2cc(C)nc3c(-c4ccc(Cl)cc4)cnn23)cc1OC | ? | 15% | 16µM* | -9% | 21µM* | -7%
COc1c(Cl)cc(C(=O)Nc2cccc(-c3nc4ccccc4[nH]3)c2)cc1Cl | . | . | 23µM* | 0% | ? | .
c1ccc2c(c1)ncn2Cc1nnc2sc(-c3ccc4c(c3)OCO4)nn12 | -16% | -15% | 15µM* | -18% | ? | -3%
Cc1cc(C)c(NC(=O)/C(C#N)=C/c2ccc(OCc3ccc(F)cc3)cc2)c(C)c1 | ? | -8% | 6.5µM* | 13% | 2.6µM* | 20%
O=C(Cn1c(=O)n(-c2ccc(Cl)cc2)c(=O)c2c3c(sc21)CCC3)c1ccc(F)cc1 | . | . | 9.2µM* | ? | 8.2µM* | .
O=C(/C=C/NNC(=O)c1cccc(Br)c1)c1cccc(Br)c1 | -5% | 18% | ? | ? | ? | -6%
CCn1cc(C(=O)NCCc2ccccc2)c(=O)c2cc(S(=O)(=O)N3CCCC3)ccc21 | ? | ? | 18µM* | -14% | ? | -2%
CCOc1ccc2[nH]c(=O)c(CN(Cc3ccccc3)C(=O)N3CCCC3)cc2c1 | ? | -24% | ? | 0% | 21µM* | -6%
O=C(CCS(=O)(=O)c1ccc(Cl)cc1)N1CCN(c2nc3ccc(Cl)cc3s2)CC1 | . | . | . | -24% | . | .
NCCn1cc(C(=O)NCc2cccnc2Oc2cccc(C(F)(F)F)c2)nn1 | . | . | . | 26% | . | .
Cc1ccc(-n2cc(CN3CCN(c4ccccn4)CC3)c(-c3ccc(F)cc3)n2)cc1 | -8% | -31% | 16µM* | 6% | 4% | ?
Nc1cnn(Cc2ccccc2F)c1 | -10% | -13% | 21µM* | -8% | ? | -16%
O=C(NC(c1ccc(-c2ccccc2)cc1)c1cnccn1)C1CCN(Cc2cccc(C(F)(F)F)c2)CC1 (stereo not drawn) | . | . | 18µM* | . | 26µM* | .
Cc1ccc2nc(C)c(C(=O)NC(C)c3ccccc3)cc2c1 (stereo not drawn) | . | . | . | 28% | . | .
COc1ccc2oc(=O)c(-c3nc4ccccc4o3)cc2c1 | ? | 4% | ? | 0% | ? | 2%
O=[N+]([O-])c1ccc(-c2cn(-c3ccccc3)c(=S)[nH]2)cc1 | ? | ? | ? | -5% | 8% | ?
O=C(NCCO)c1nc(-c2ccc(COc3ccc4c(c3)OCO4)cc2)no1 | . | . | . | -10% | . | .
CC1CCN(S(=O)(=O)c2ccc(C(=O)Nc3ncccc3O)cc2)CC1 | 13% | ? | 15µM* | 13% | ? | -27%
COc1ccc([C@@H]2C[C@@H](c3ccccc3)Oc3c(C)ccc(C(C)C)c32)cc1 | . | . | . | 11% | . | .
Cc1noc(CSc2ccccc2C(=O)N2CCC(C)CC2)n1 | . | . | . | 9% | . | .
CC(C)CCNC(=O)c1sc2ccc(S(=O)(=O)N3CCCCC3)cc2c1N | ? | 10% | 21µM* | -1% | 23µM* | -20%
Cc1cc(NC(=O)c2cccc(Cl)c2)n[nH]1 | ? | . | 1% | -12% | -3% | .
O=C(Nc1ccc(F)cc1)C(c1ccncc1)N1CCN(c2cccc(C(F)(F)F)n2)CC1 (stereo not drawn) | . | . | 21µM* | -5% | ? | .
CCNC(=S)N=Nc1c(O)[nH]c2ccc([N+](=O)[O-])cc12 | ? | 2µM* | 4.1µM* | -6% | 3.3µM* | 11µM*
COC(=O)c1ccc(Nc2nnc(-c3ccc(C)c(S(=O)(=O)N4CCN(C)CC4)c3)c3ccccc23)cc1 | . | . | 23µM* | ? | ? | .
SMILES | ELG1 repair inh | RORgamma inh | TDP1 cell noCPT | ALOX12 inh | TDP1 cell CPT | Gal4-VP16 FLuc
CCCCn1c(=N)n(CCOc2ccccc2OC)c2ccccc21 | . | . | 4.1µM* | -23% | 2.9µM* | .
CCOC(=O)c1c(NC(=S)Nc2ccccc2)sc2c1CCN(CCc1ccccc1)C2 | 13% | -8% | . | . | . | 1%
Cc1cc(C(=O)N2CC[C@H](NS(=O)(=O)c3cccs3)C[C@H]2C(=O)N[C@H](C)C(N)=O)n(C)n1 | . | . | . | 24% | . | .
COc1ccc(-c2cc3nccn3c(Nc3ncccc3C(N)=O)n2)cc1OC | . | . | . | 1.4µM* | . | .
COc1ccc(-c2noc(CNC(=O)c3ccc(OC)cc3OC)n2)cc1 | . | . | ? | -5% | ? | .
COc1ccc(-c2nc(Cn3c(SCc4ccc(F)cc4)nc4ccncc43)c(C)o2)cc1OC | ? | ? | 21µM* | 11%[57.4 µM] | ? | -3%
CCOC(=O)c1ccccc1NC(=O)CSc1cn(CC(=O)N2CCCCCC2)c2ccccc12 | . | . | ? | -26% | ? | .
Cc1oc(-c2cccc(Cl)c2)nc1CN1CCCC(C(=O)NCc2ccc(F)cc2)C1 (stereo not drawn) | . | . | 5.8µM* | 0% | 5.8µM* | .
COc1ccc(C(=O)NCc2nnc(SCC(=O)N3CCc4ccccc43)n2CCc2ccccc2)cc1 | 15µM* | ? | ? | 18% | ? | -8%
COc1ccc(S(=O)(=O)c2c(Nc3ccc(C)cc3C)sc(C(=O)c3ccc(F)cc3)c2N)cc1 | . | . | ? | -14% | ? | .
O=C1NCCCCCN(C(=O)CC2CCCC2)[C@@H]2C[C@@H](C(=O)N3CCc4ccccc4C3)C[C@H]12 | . | . | . | 6% | . | .
NC(=O)c1ccsc1NC(=O)C1CCN(S(=O)(=O)c2cccs2)CC1 | ? | . | ? | -11% | -27% | .
CC(=O)Nc1ccc(C(=O)Nc2ccc3c(c2)OCCO3)cc1 | ? | -18% | -18% | 7% | 0% | 0%
COC(=O)c1cccc(C(=O)NCC2CCC2)c1 | . | . | . | 23% | . | .
Cc1ccc(Oc2ccc(OCC(=O)NC3CCS(=O)(=O)C3)cc2)cc1 (stereo not drawn) | 12µM* | ? | 16µM* | 0% | 23µM* | -20%
CC(=O)c1ccc(NC(=O)c2cc3sccc3n2Cc2ccc(Cl)cc2)cc1 | . | . | 16µM* | 0% | 16µM* | .
Cc1nc(NC(=O)/C=C/c2ccccc2)sc1C(=O)Nc1ccccc1Cl | 5% | 16µM* | -18% | -2% | -3% | ?
O=C(COc1cccc(C(F)(F)F)c1)Nc1nnc(C2CC2)s1 | 0% | . | -11% | -35% | 0% | .
N#CC1CCN(C(=O)C2CN(c3ccc(F)cc3)C(=O)N2)CC1 (stereo not drawn) | . | . | . | 16%[176 µM] | . | .
Cc1nc(SC(C)c2ccc(F)c(F)c2)sc1CC(N)=O (stereo not drawn) | . | . | . | -7% | . | .
CC(NC(=O)CCc1c[nH]c2ccccc12)c1ccco1 (stereo not drawn) | . | . | . | -53% | . | .
COc1ccc(-c2cc(C(=O)OCC(=O)NC3CC3)c3ccccc3n2)cc1 | -1% | . | ? | -4% | ? | .
Cc1ccc(Cn2cnc3ccccc32)cc1C | 23% | 10µM* | 16µM* | 3% | 13µM* | ?

Screening results as filed in PubChem BioAssay.
